Only some compounds are listed: those with a hit (about 2.7% of all), similar ones and a draw of the others.
SENP8 block-1: SENP8 protease inhibitors, primary screen, biochemical, luminescence; purified SENP8, Z-RLRGG-aminoluciferin cleavage; inhibition, % at 10 µM; 1.2% of 330,000 active; in the data active = inhibition above about 50%
Target sequence (Q96LD8 whole entry, looked up): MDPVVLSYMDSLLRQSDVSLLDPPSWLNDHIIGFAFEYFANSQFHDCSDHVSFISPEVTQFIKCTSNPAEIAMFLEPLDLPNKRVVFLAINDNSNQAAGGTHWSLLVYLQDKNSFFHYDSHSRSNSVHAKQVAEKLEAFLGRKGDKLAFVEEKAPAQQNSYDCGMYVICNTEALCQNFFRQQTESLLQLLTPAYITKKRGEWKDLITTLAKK
SENP7 inh: SENP7 protease inhibitors, primary screen, biochemical, luminescence, uHTS; Sentrin-specific protease 7 (Homo sapiens), Q9BQF6; recombinant SENP7, Z-RLRGG-aminoluciferin luminescence, 40 min; inhibition, % at 5 µM; 1.5% of 330,000 active;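 active = inhibition above about 50% at the single test dose, limit read from the data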;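 note: plate controls were DMSO with enzyme for no effect and no enzyme buffer wells for full effect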
SENP6 inh: SENP6 protease inhibitors, primary screen, biochemical, luminescence, uHTS. Recombinant SENP6 catalytic domain, aminoluciferin luminescence. Sentrin-specific protease 6 (Homo sapiens), Q9GZR1. inhibition, % at 10 µM. 1.8% of 330,000 active;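 active = inhibition above about 50% at the single tested dose, limit read from the data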;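 note: plate controls were DMSO wells with enzyme for no effect and DMSO wells lacking enzyme for full effect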
HSP90 refold inh: HSP90 inhibitors, primary screen, cell lysate, luminescence; Heat shock protein HSP 90 (rabbit reticulocyte lysate; luciferase refolding); Rabbit reticulocyte lysate, luciferase refolding luminescence, 3 h; inhibition, % at 5.6 µM; 0.91% of 290,000 active;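 active = inhibition above the screen-wide mean plus 3 SD, computed separately per campaign, cut at about 16% in these data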;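 note: 0% = DMSO wells and 100% = 60 µM geldanamycin wells; inhibitors lower the luminescence because luciferase stays unfolded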
SENP8 block-2: human SENP8 protease inhibitors, primary screen, biochemical, fluorescence, Nedd8 protein substrate, uHTS; inhibition, % at 20 µM; recombinant SENP8; 0.64% of 360,000 active; AID 602440, 2012; Sentrin-specific protease 8 (Homo sapiens), Q96LD8; in the data active = inhibition mostly above about 40%, no sharp cut-off; inactive = mostly below about 27%
SENP8 conf-1: SENP8 protease inhibitors, retest, confirmation, biochemical, luminescence, single concentration | shares compounds with SENP7 inh | Recombinant SENP8, Z-RLRGG-aminoluciferin luminescence, 60 min | inhibition, % at 12.5 µM | 40% of 6,200 active | AID 488912, 2010;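 active = mean inhibition across replicates above about 50%, limit read from the data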
SENP6 confirm: SENP6 protease inhibitors, confirmation, biochemical, luminescence, single concentration; shares compounds with SENP7 inh; recombinant SENP6, Z-RLRGG-aminoluciferin luminescence; inhibition, % at 12.5 µM; 58% of 6,200 active; AID 488915, 2010
SENP7 conf: SENP7 protease inhibitors, retest, confirmation, biochemical, luminescence, single concentration. shares compounds with SENP7 inh. recombinant SENP7, Z-RLRGG-aminoluciferin luminescence, 40 min. inhibition, % at 12.5 µM. 69% of 6,200 active
Casp3 select: caspase-3 protease inhibitors, confirmation, selectivity assay for SENP inhibitor project, biochemical, single concentration | shares compounds with SENP7 inh | purified caspase-3, Z-DEVD-aminoluciferin luminescence, 60 min | inhibition, % at 12.5 µM | 60% of 6,200 active;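 active = mean inhibition above about 50%, limit read from the data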;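 note: plate controls were enzyme with DMSO for no effect and wells without caspase-3 for full effect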
Target sequence (P42574 28-227 limits assumed): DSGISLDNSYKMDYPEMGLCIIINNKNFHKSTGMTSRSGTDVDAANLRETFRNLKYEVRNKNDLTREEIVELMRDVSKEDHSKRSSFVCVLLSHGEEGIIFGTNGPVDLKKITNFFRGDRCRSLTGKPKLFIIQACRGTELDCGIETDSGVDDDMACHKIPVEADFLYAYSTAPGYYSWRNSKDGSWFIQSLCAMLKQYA
Luc interf: counter-screen for SENP inhibitors: luminescence interference. shares compounds with SENP7 inh. Pre-incubated SENP8/Z-RLRGG-aminoluciferin, luciferase luminescence interference. inhibition, % at 12.5 µM. 39% of 6,200 active;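 active = mean inhibition above about 50% when retested at one dose, limit read from the data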;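 note: plate controls were DMSO wells with completed reaction for no effect and substrate without enzyme for full effect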
SENP8 conf-2: human SENP8 protease inhibitors, confirmation, biochemical, Nedd8 protein substrate, single concentration. 15% of 1,400 active. inhibition, % at 25 µM. AID 624319, 2012. purified SENP8, Nedd8-AMC/pro-Nedd8 cleavage fluorescence, 30 min. shares compounds with SENP8 block-2; in the data active = inhibition mostly above about 39%, no sharp cut-off; inactive = mostly below about 34%
* marks the source's active call; other numbers are inactive results; i = inactive; / = not tested or not shown.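 Rule for the calls, unless noted: active = mean inhibition above about 50% in the one-dose retest (limit read from the data); inactive = the rest.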

SMILES	SENP8 block-1	SENP7 inh	SENP6 inh	HSP90 refold inh	SENP8 block-2	SENP8 conf-1	SENP6 confirm	SENP7 conf	Casp3 select	Luc interf	others
CN1CCN(c2cc(N3CCCCCC3)c(F)cc2[N+](=O)[O-])CC1	-16	-3	-5	-3	22	/	/	/	/	/
CSCc1nnc2n1-c1ccc(Cl)cc1C(c1ccccc1)=NC2	-2	-4	-5	-2	0	/	/	/	/	/
COCCCn1c(N)c(C(=O)Nc2sc3c(c2C(=O)OC)CCCC3)c2nc3ccccc3nc21	89*	71*	91*	5	-269	1	7	16	7	3
O=C(CCc1ccccc1)N1Cc2cc(N3CCOCC3)ccc2-n2nncc2C1	/	/	/	/	-5	/	/	/	/	/
CCCCCSc1cc(O)c(C(CNC)C(C)C)cc1OC (stereo not given)	-10	-10	-7	-2	8	/	/	/	/	/
O=c1[nH]c(=S)n(-c2ccccc2F)c(O)c1C=Nc1ccc(N2CCOCC2)cc1	3	7	17	6	10	/	/	/	/	/
COc1ccc(OC)c(N2C(=O)NC(=O)/C(=C\c3ccc([N+](=O)[O-])s3)C2=O)c1	10	0	51*	3	48*	14	33	14	6	4
CC(Oc1ccc(-c2ccccc2)cc1)C(=O)O (stereo not given)	-11	-16	-6	0	19	/	/	/	/	/
CN1CCN(c2nccc3c2ncn3C)CC1	-1	1	-24	-1	11	/	/	/	/	/
O=C(CN1CC(c2ccccc2)CC1=O)NCc1ccc(F)cc1 (stereo not given)	-6	-3	-1	4	3	/	/	/	/	/
O=[N+]([O-])c1cccc(CN2CC=C(c3ccc(F)cc3)CC2)c1	-5	-6	1	-1	18	/	/	/	/	/
O=c1c2ccccc2nc(-c2ccccc2)n1-c1ccccc1	5	-5	0	4	4	/	/	/	/	/
Cc1cc(C(=O)CN2CCCC2)c(C)n1-c1ccc(F)cc1	-1	5	-6	3	28	/	/	/	/	/
O=[N+]([O-])c1cc(F)c(N2CCCCC2)cc1Br	-4	0	0	-2	40*	/	/	/	/	/	SENP8 conf-2=5
COc1cccc(N=Nc2c(O)[nH]c(=S)[nH]c2=O)c1	24	29	49	3	51*	/	/	/	/	/	SENP8 conf-2=22
Oc1cc(O)cc(/C=C/c2ccc(O)cc2O)c1	46	40	70*	/	-499	62*	62*	87*	59*	77*
CCC(C)NC(=O)c1c(N)n(CCCOC)c2nc3ccccc3nc12 (stereo not given)	92*	90*	86*	10	-265	40	83*	74*	16	18
C/C=C1/CN2[C@@H]3C4CO[C@@H]3c3c([nH]c5cc(OC)ccc35)[C@@H]2CC14 (stereo not given in full)	-14	-11	-11	/	40*	/	/	/	/	/	SENP8 conf-2=9
Oc1cccc2nc3ccccc3nc12	-13	14	1	0	22*	/	/	/	/	/	SENP8 conf-2=17
COC(=O)C1C(C(=O)O)C2(Cl)C(Cl)=C(Cl)C1(Cl)C2(Cl)Cl (stereo not given)	/	/	/	/	9	/	/	/	/	/
Cc1cc(C(=O)N=Nc2c(O)n(C)c3ccccc23)c(C)o1	79*	90*	91*	-6	28	54*	56*	48	5	10
O=C(COc1ccc(Cl)cc1)N(c1ccccc1Cl)C1CN2CCC1CC2 (stereo not given)	3	6	4	6	12	/	/	/	/	/
O=c1[nH]c(=S)[nH]c(O)c1N=Nc1ccc2c(c1)OCCO2	87*	92*	92*	2	42*	1	25	55*	64*	-1	SENP8 conf-2=6
O=c1c2ccccc2nc(/C=C/c2ccc(O)cc2)n1-c1ccccc1O	2	1	4	-2	-399	/	/	/	/	/
O=c1[nH]c(=S)[nH]c(O)c1N=Nc1cccc(S(=O)(=O)N2CCOCC2)c1	1	0	-7	1	32	/	/	/	/	/
SMILES	SENP8 block-1	SENP7 inh	SENP6 inh	HSP90 refold inh	SENP8 block-2	SENP8 conf-1	SENP6 confirm	SENP7 conf	Casp3 select	Luc interf	others
CN(C)Cc1c[nH]c2ccccc12	-1	-6	-2	/	41*	/	/	/	/	/	SENP8 conf-2=2
COc1cc(C(=O)NC(=S)N2C[C@H]3C[C@H](C2)c2cccc(=O)n2C3)cc(OC)c1OC	-2	-1	2	-5	35	/	/	/	/	/
O=c1cc(C2CCNCC2)[nH][nH]1	-2	18	6	7	55*	/	/	/	/	/	SENP8 conf-2=19
Cc1cc(OCC(=O)N[C@@H](Cc2ccccc2)C(=O)O)c2c3c(c(=O)oc2c1)CCC3	-3	-19	-12	4	-216	/	/	/	/	/
COCCNC(=O)c1c(N)n(Cc2ccco2)c2nc3ccccc3nc12	0	5	-7	2	-274	/	/	/	/	/
CCC(C)NC(=O)c1c(N)n(Cc2ccc3c(c2)OCO3)c2nc3ccccc3nc12 (stereo not given)	92*	68*	90*	-1	i	2	11	11	-3	3
COc1ccc(-c2cc(=Nc3cccc(C(=O)O)c3)c3cc(C)ccc3o2)cc1	64*	82*	50	6	-408	10	53*	68*	51*	65*
CCOC(=O)c1cccc(NC(=O)c2c(O)[nH]c(=O)[nH]c2=O)c1	27	51*	58*	/	7	48	41	81*	73*	45
Cc1cc(C(=O)CS(=O)(=O)c2ccccc2)cc(C)c1OC(=O)N(C)C	37	45	54*	2	10	44	41	78*	79*	36
O=c1c2ccccc2nc(-c2ccccc2F)n1-c1ccccc1	-6	7	-10	-5	11	/	/	/	/	/
O=C(CNS(=O)(=O)c1cccs1)N1CCC2(CC1)OCCO2	4	0	5	-2	9	/	/	/	/	/

Screening results deposited in PubChem BioAssay by several laboratories.
